Some test systems named below: HCT-15 colon; HT29 colon; SNB-75 CNS; SNB-19 CNS; U251 CNS; PC-3 prostate; SK-MEL-5 melanoma; LOX IMVI melanoma; SK-MEL-28 melanoma; SK-MEL-2 melanoma; EKVX NSCLC; SN12C renal; UO-31 renal; TK-10 renal; ACHN renal; CAKI-1 renal; A498 renal; CCRF-CEM leukemia; MOLT-4 leukemia; UACC-62 melanoma.
Holding throughout (assay): NCI-60 one-dose screen, 48 h (100 = growth as untreated, 0 = no growth, -100 = all killed)
Holding throughout (details): 10 µM

The panel holds about 83,000 compounds, 20% with a hit somewhere; the sample as a whole holds those more often.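 Plates (96-well) were seeded with cells, treated with compound at one concentration, and incubated for 48 hours before percent growth was determined.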 A number with no mark means an inactive call. Activity calls are given as the source filed them. The calls were made as follows: active = growth percent below 10; inactive = the rest.

For `COc1ccc(OC)c(-c2cc(-c3c[nH]c4ccccc34)nc(N)c2C#N)c1`, the growth in the assay with HCT-15 colon was 1.05% (active); in the assay with HT29 colon it was -12.6% (active); in the assay on SNB-75 CNS, -8.84% (active); in the assay with SNB-19 CNS, 11.6%; with U251 CNS, -1.3% (active); in the assay with PC-3 prostate, 13.1%. The growth in the assay with SK-MEL-5 melanoma is -84.8% (active); with LOX IMVI melanoma, -65.8% (active); with SK-MEL-28 melanoma, 4.59% (active); in the assay on SK-MEL-2 melanoma it was -18.3% (active); in the assay with EKVX NSCLC, 13.7%; in the assay on SN12C renal, 2.5% (active). In addition, the growth with UO-31 renal is -15.5% (active); with TK-10 renal it was 37.4%; in the assay with ACHN renal, 8.49% (active); in the assay on CAKI-1 renal, 7.28% (active); with A498 renal it was 2.72% (active); with CCRF-CEM leukemia, 8.99% (active). Moreover, the growth in the assay on MOLT-4 leukemia was 7.55% (active).
As to `COc1ccc2nc(Nc3cccc(NC(=O)c4ccc(CN5CCN(C)CC5)c(C(F)(F)F)c4)c3)ccc2c1`, the growth in the assay on HCT-15 colon is -83.4% (active); in the assay with HT29 colon it was -73.9% (active); in the assay on SNB-75 CNS it was -39.5% (active); with SNB-19 CNS it was -96.8% (active); in the assay with U251 CNS, -77.5% (active); in the assay with PC-3 prostate, -8.06% (active). For the same compound, the growth is -100% (active) in the assay on SK-MEL-5 melanoma; -100% (active) in the assay on LOX IMVI melanoma; -96.9% (active) with SK-MEL-28 melanoma; -98.3% (active) in the assay with SK-MEL-2 melanoma; -98% (active) in the assay with EKVX NSCLC; -92.6% (active) in the assay on SN12C renal. The growth with UO-31 renal was -48.2% (active); in the assay with TK-10 renal it was -44.4% (active); in the assay with ACHN renal, -94.8% (active); with CAKI-1 renal, -33.7% (active); with A498 renal, -42.3% (active); in the assay on CCRF-CEM leukemia, -10.5% (active). Also, the growth in the assay on MOLT-4 leukemia was -44.6% (active).
Take `O=C1Nc2cc(-c3ccc(NC(=O)c4cccs4)cc3)ccc2/C1=C/c1ccc[nH]1`: the growth in the assay on HCT-15 colon is 47.6%; in the assay with HT29 colon it was 71.1%; in the assay on SNB-75 CNS, 138%; with SNB-19 CNS, 87.1%; with U251 CNS, 65.9%; in the assay with PC-3 prostate it was 65.6%. Moreover, the growth in the assay with SK-MEL-5 melanoma was 63.6%; in the assay with LOX IMVI melanoma, 55.7%; with SK-MEL-28 melanoma, 101%; in the assay on SK-MEL-2 melanoma, 83.5%; in the assay on EKVX NSCLC, 55.2%; in the assay on SN12C renal, 65.3%. The growth with TK-10 renal is 112%; with ACHN renal, 82%; in the assay with CAKI-1 renal it was 89.7%; in the assay with A498 renal, 151%; in the assay with CCRF-CEM leukemia, 41.8%; with MOLT-4 leukemia, 37.4%.
As for `Cn1cc(-c2cc(N)n3nc(-c4c[nH]c5ccc(Br)cc45)cc3n2)c2cc(Br)cnc21`, the growth in the assay on HCT-15 colon is -96.3% (active); in the assay on HT29 colon, -86.3% (active); in the assay with SNB-75 CNS, -19.6% (active); with SNB-19 CNS, -35.9% (active); in the assay on U251 CNS, -76.5% (active); with PC-3 prostate, -44.8% (active). Also, the growth with SK-MEL-5 melanoma was -99% (active); in the assay with LOX IMVI melanoma, -94.5% (active); with SK-MEL-28 melanoma, -87.1% (active); in the assay on SK-MEL-2 melanoma it was -83.6% (active); with EKVX NSCLC it was -84.1% (active); with UO-31 renal, -70.9% (active). Further, the growth with TK-10 renal is -81.9% (active); in the assay on ACHN renal, -93.2% (active); with CAKI-1 renal it was -69.1% (active); in the assay with A498 renal, -86.5% (active); in the assay on CCRF-CEM leukemia, -32.1% (active); with MOLT-4 leukemia, -28.6% (active).
Take `CCOC(=O)C(Cc1ccccc1)N1C(=O)/C(=C/N2N=C(c3ccc(OC)cc3)CC2c2ccc3ccccc3c2)SC1=S` (stereo not drawn): the growth in the assay with HCT-15 colon is -67.4% (active); with HT29 colon it was -2.97% (active); with SNB-75 CNS, 40.6%; in the assay with SNB-19 CNS, 14.9%; in the assay on PC-3 prostate, 18.9%; with SK-MEL-5 melanoma it was -98.2% (active). Besides, the growth in the assay on UACC-62 melanoma is -76.7% (active); in the assay on LOX IMVI melanoma, -100% (active); in the assay with SK-MEL-28 melanoma, 9.31% (active); in the assay with SK-MEL-2 melanoma, -64.1% (active); in the assay with EKVX NSCLC, -7.27% (active); in the assay with SN12C renal it was 8.88% (active). For the same compound, the growth was 16.2% in the assay on UO-31 renal; 24.8% in the assay with TK-10 renal; 23.2% in the assay with ACHN renal; 24.8% in the assay on CAKI-1 renal; -13.3% (active) in the assay with A498 renal; 5.96% (active) in the assay on CCRF-CEM leukemia. Besides, in the assay with MOLT-4 leukemia, the growth is 4.16% (active).
Take `N#Cc1ccc(-c2nn(-c3ccc(C(=O)O)cc3)cc2CNc2ccc(Oc3ccccc3)cc2)cc1`: the growth was 49.7% with HCT-15 colon; 34.4% with HT29 colon; 101% with SNB-75 CNS; 28.6% in the assay on SNB-19 CNS; 29.5% in the assay on PC-3 prostate; 70% in the assay on SK-MEL-5 melanoma. The growth with UACC-62 melanoma is 21.9%; in the assay on LOX IMVI melanoma, 24.1%; in the assay on SK-MEL-28 melanoma, 21.3%; in the assay on SK-MEL-2 melanoma, 55.6%; in the assay with EKVX NSCLC, 75%; in the assay with SN12C renal it was 34.1%. The growth in the assay on UO-31 renal is 66.5%; with TK-10 renal, 77.1%; in the assay on ACHN renal, 47.3%; with CAKI-1 renal it was 59.7%; in the assay on A498 renal it was 73%; in the assay on CCRF-CEM leukemia it was 19.3%. Moreover, the growth in the assay with MOLT-4 leukemia is 19.9%.
In the case of `O=C(Nc1ccncc1)c1ccc(-n2c(=O)[nH]c3ccccc3c2=O)cc1`, the growth in the assay with HCT-15 colon is 97.9%; with HT29 colon it was 105%; with SNB-75 CNS, 107%; in the assay on SNB-19 CNS, 91.1%; in the assay with PC-3 prostate, 92.4%; with SK-MEL-5 melanoma, 90.8%. The growth with UACC-62 melanoma was 76.9%; in the assay with LOX IMVI melanoma it was 83.9%; with SK-MEL-28 melanoma, 104%; in the assay on SK-MEL-2 melanoma, 91.9%; in the assay on EKVX NSCLC it was 94.2%; in the assay with SN12C renal, 90.5%. Also, the growth in the assay with TK-10 renal is 103%; in the assay on ACHN renal, 96.2%; in the assay on CAKI-1 renal, 87.3%; with A498 renal, 114%; in the assay with CCRF-CEM leukemia, -31.5% (active).
On to `COc1ccc2[nH]cc(/C=N/Nc3ccc(Br)cn3)c2c1`, for which the growth in the assay on HCT-15 colon is 6.98% (active); in the assay with HT29 colon, 23.3%; in the assay on SNB-75 CNS, 43.7%; in the assay on SNB-19 CNS it was 51.2%; with PC-3 prostate, 23%; with SK-MEL-5 melanoma it was 21.9%. Besides, the growth with UACC-62 melanoma was 51.3%; in the assay on LOX IMVI melanoma it was 7.7% (active); with SK-MEL-28 melanoma, 61.5%; in the assay with SK-MEL-2 melanoma, 73.5%; with EKVX NSCLC it was 22.9%; in the assay on SN12C renal, 23.7%. Also, the growth is 11% in the assay with UO-31 renal; 54% in the assay on TK-10 renal; 26.7% in the assay on ACHN renal; 30.9% in the assay on CAKI-1 renal; 50.7% in the assay with A498 renal; 11.2% with CCRF-CEM leukemia. For the same compound, in the assay with MOLT-4 leukemia, the growth is 24.6%.

The values are drawn from PubChem BioAssay (NCI).
